Source: PubChem BioAssay (Broad Institute)
IDE exosite FP: exo-site inhibitors of human insulin-degrading enzyme | P14735 | purified IDE, FL-6b probe fluorescence polarization; active compounds read low | z-score at 20 µM | actives 6.3% (n = 17,000);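 active = z-score of -3 or lower, meaning strong loss of probe binding signal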;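 note: His-tagged human IDE residues 42-1019 made in E. coli with 30 nM FL-6b probe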
Target sequence (P14735 42-1019 limits assumed): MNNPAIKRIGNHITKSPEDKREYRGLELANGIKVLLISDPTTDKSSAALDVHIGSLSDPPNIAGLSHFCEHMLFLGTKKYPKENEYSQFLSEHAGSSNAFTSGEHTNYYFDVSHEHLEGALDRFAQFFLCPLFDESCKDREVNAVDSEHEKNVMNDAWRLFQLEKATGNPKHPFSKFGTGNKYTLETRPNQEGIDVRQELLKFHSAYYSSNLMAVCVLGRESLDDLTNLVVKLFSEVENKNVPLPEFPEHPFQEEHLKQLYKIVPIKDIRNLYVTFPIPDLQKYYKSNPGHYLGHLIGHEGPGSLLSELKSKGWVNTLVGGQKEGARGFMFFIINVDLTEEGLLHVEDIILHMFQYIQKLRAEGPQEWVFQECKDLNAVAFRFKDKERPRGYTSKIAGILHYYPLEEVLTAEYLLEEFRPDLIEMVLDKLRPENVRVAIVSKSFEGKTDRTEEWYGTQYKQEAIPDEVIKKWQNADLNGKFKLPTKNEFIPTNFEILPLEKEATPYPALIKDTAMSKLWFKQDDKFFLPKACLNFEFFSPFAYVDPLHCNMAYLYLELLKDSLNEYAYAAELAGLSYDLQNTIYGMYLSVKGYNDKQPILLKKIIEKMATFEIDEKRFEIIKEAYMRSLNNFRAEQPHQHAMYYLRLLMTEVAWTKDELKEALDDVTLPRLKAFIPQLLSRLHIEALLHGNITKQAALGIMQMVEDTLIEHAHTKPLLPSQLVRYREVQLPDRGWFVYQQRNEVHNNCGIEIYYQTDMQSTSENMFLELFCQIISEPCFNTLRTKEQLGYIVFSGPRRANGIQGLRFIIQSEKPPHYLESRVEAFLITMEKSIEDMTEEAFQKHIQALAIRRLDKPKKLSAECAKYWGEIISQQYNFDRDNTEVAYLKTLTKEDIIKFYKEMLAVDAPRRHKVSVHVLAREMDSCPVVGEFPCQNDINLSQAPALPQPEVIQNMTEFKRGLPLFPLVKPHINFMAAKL
An asterisk follows results filed as active; ! = not active in a repeat. Shown is part of a subset that was picked to be rich in hits.

SMILES | IDE exosite FP
O=C(NC1CCCCC1)N1CC(=O)N2[C@@H](CO)[C@H](c3ccc(/C=C/c4ccccc4)cc3)[C@@H]2C1 | -7.4*
Cc1cccc(-c2ccc(C3[C@H]4CNC[C@@H]3N4CC3CCOCC3)cc2)c1 (stereo not given in full) | 0.98
COc1ccc(-c2ccccc2[C@H]2[C@@H](CO)N(C(=O)NC(C)C)[C@H]2C#N)cc1 | 0.86
O=S(=O)(c1ccccc1)N1CCCCN2[C@H](CO)[C@H](c3ccc(-c4cncnc4)cc3)[C@@H]2C1 | 1.4
OC[C@@H]1[C@@H](c2ccccc2)C2(CN(CC3CC3)C2)N1Cc1ccc(F)cc1 | 0.32
Cc1ccccc1-c1ccc([C@H]2[C@@H](CO)N3CCCCN(S(C)(=O)=O)C[C@H]23)cc1 | -7.7*
O=C(c1cccc(F)c1)N1CC(=O)N2[C@@H](CO)[C@@H](c3ccc(-c4cccnc4)cc3)[C@@H]2C1 | 3.3
CS(=O)(=O)N1CC(=O)N2[C@@H](CO)[C@H](c3ccc(C#Cc4ccc(F)cc4)cc3)[C@@H]2C1 | 0.17
N#C[C@@H]1[C@@H](c2ccccc2-c2ccccc2F)[C@H](CO)N1C(=O)C1CCOCC1 | 3.8
O=C(c1cnccn1)N1CC(=O)N2[C@H](C1)[C@H](c1ccc(C#CCC3CCCC3)cc1)[C@@H]2CO | 3.9
CCC(=O)N1CC2(C1)CN(C(=O)c1cnccn1)[C@@H](CO)c1c2c2ccc(OC)cc2n1C | 1.3
N#C[C@@H]1[C@@H](c2ccccc2C2=CCCCC2)[C@@H](CO)N1S(=O)(=O)c1ccccc1 | -0.54
CC(=O)NC[C@@H]1[C@H](c2ccc(-c3ccccc3)cc2)[C@H](CO)N1C(=O)C1CCC1 | 0.59
CO[C@H]1CN(C)C(=O)c2cc(NC(=O)NC(C)C)ccc2OC[C@@H](C)N(C(=O)CN(C)C)C[C@H]1C | -1.2
O=C(c1ccncc1)N1CC(=O)N2[C@H](C1)[C@@H](c1ccc(-c3ccccc3F)cc1)[C@@H]2CO | -7.4*
O=C(C1CC1)N1CC(=O)N2[C@H](CO)[C@H](c3ccc(-c4ccccc4F)cc3)[C@@H]2C1 | 1.2
Cc1cccc(-c2ccc([C@H]3[C@H](CO)N4C(=O)CN(C(=O)Cc5ccccn5)C[C@@H]34)cc2)c1 | -6.9*
O=C(c1ccncc1)N1CC(=O)N2[C@H](CO)[C@@H](c3ccc(-c4ccccc4F)cc3)[C@H]2C1 | 0.35
COc1cccc(-c2ccc([C@@H]3[C@H](CO)N4CCCCN(C(=O)c5ccc(F)cc5)C[C@@H]34)cc2)c1 | 0.21
CO[C@H]1CN(C)C(=O)c2ccc(NC(C)=O)cc2OC[C@H](C)N(Cc2cccc(F)c2)C[C@@H]1C | -0.014
Cc1noc(C)c1NC(=O)Nc1ccc2c(c1)C(=O)N([C@H](C)CO)C[C@@H](C)[C@H](CN(C)Cc1ccc3c(c1)OCO3)OCCCC[C@H](C)O2 | 0.58
COc1cccc(-c2ccc([C@@H]3[C@H]4CN(C(=O)C5CCC5)CC(=O)N4[C@H]3CO)cc2)c1 | -9.3*
O=C1N[C@@H](Cc2ccccc2)COCc2cnnn2CC[C@@H]1Cc1ccc(-c2ccccc2)cc1 | 0.78
CN(C)C(=O)c1cccc(-c2ccc(C3[C@H]4CNC[C@@H]3N4Cc3nccs3)cc2)c1 (stereo not given in full) | 0.43
CC(C)NC(=O)N1CCCCN2[C@H](CO)[C@H](c3ccc(Br)cc3)[C@H]2C1 | 2.4
SMILES | IDE exosite FP
COc1ccc(-c2ccc([C@H]3[C@H](C#N)N(C(=O)C4CCCC4)[C@H]3CO)cc2)cc1 | 0.47
O=S(=O)(Cc1ccccc1)N1CCCCN2[C@H](CO)[C@@H](c3ccc(C#Cc4ccccc4)cc3)[C@@H]2C1 | -0.14
COc1cccc(C#Cc2ccc([C@@H]3[C@@H](CO)N4C(=O)CN(C(=O)Cc5ccccc5)C[C@@H]34)cc2)c1 | 0.0021
Cc1ccc(-c2ccc([C@@H]3[C@@H](CO)N4CCCCN(C(=O)c5ccncc5)C[C@H]34)cc2)cc1 | 2.8
O=C(C[C@H]1CC[C@@H](NC(=O)C2CCOCC2)[C@@H](CO)O1)NCC1CCCCC1 | 2.6
C/C=C/c1ccc([C@H]2[C@@H](CO)N3CCCCN(S(=O)(=O)c4cccc(C)c4)C[C@@H]23)cc1 | 3.5
CC(C)CC#Cc1ccc([C@@H]2[C@H](CO)N3C(=O)CN(C(=O)c4ccccn4)C[C@@H]23)cc1 | 0.074
N#C[C@@H]1[C@H](c2ccccc2)[C@@H](CO)N1C(=O)Cc1ccccn1 | 3.1
O=C(Nc1ccc2c(c1)[C@H]1C[C@@H](CC(=O)N3CCc4ccccc4C3)O[C@H](CO)[C@H]1O2)c1ccc2c(c1)OCO2 | -0.09
CCS(=O)(=O)N1CCCCN2[C@H](CO)[C@H](c3ccc(C#Cc4ccccc4OC)cc3)[C@@H]2C1 | -8.2*
Cc1cccc(-c2ccc([C@@H]3[C@@H](CO)N4CCCCN(Cc5cncnc5)C[C@H]34)cc2)c1 | -4.6*
OC[C@@H]1[C@H](c2ccc(-c3ccccc3)cc2)[C@@H]2CN(CCC(F)(F)F)CCCCN12 | 3.5
C/C=C/c1ccc([C@H]2[C@@H](CO)N3C(=O)CN(C(=O)CC4CC4)C[C@@H]23)cc1 | -1.4
Cc1cccc(-c2ccc([C@H]3[C@@H](CO)N4CCCCN(C(=O)c5ccncc5)C[C@H]34)cc2)c1 | -18*
CCCNC(=O)N1C[C@@H]2N[C@H](C1)C2c1ccc(-c2ccc(F)cc2)cc1 (stereo not given in full) | 2.2
CCCNC(=O)N1CC(=O)N2[C@@H](CO)[C@@H](c3ccc(C#Cc4ccccc4)cc3)[C@@H]2C1 | -1.1
O=C(NCC[C@@H]1CC[C@H](NC(=O)c2ccncc2)[C@@H](CO)O1)Nc1ccc(Cl)cc1 | 3.3
COCC(=O)Nc1ccc2c(c1)OC[C@@H](C)N(C(=O)Nc1ccccc1F)C[C@@H](C)[C@H](OC)CN(C)C2=O | -1.3
c1cncc(CN2C[C@@H]3N[C@H](C2)C3c2ccc(-c3cccnc3)cc2)c1 (stereo not given in full) | 1.8
CCS(=O)(=O)Nc1ccc2c(c1)C(=O)N(C)[C@@H]1CC[C@@H](CC(=O)NC3CCCCC3)O[C@@H]1CO2 | -0.38
O=C1N[C@@H](c2ccccc2)COCc2cn(nn2)CC[C@H]1Cc1cccc(Cl)c1 | -0.097
CCN(C[C@H]1[C@@H](c2ccccc2)[C@H](CO)N1C(C)=O)C(=O)c1ccccn1 | 1.1
O=C(c1ccccc1F)N1CC(=O)N2[C@@H](CO)[C@H](c3ccc(C#Cc4ccccc4)cc3)[C@@H]2C1 | -3.5*
O=C(C1CCOCC1)N1[C@H](CO)[C@@H](c2ccccc2)C12CN(CCC(F)(F)F)C2 | 1.2
CO[C@H]1CN(C)C(=O)c2cccc(C#N)c2OCC[C@@H]2CC[C@H](OC)[C@@H](CN(C)C(=O)[C@H]1C)O2 | 1.3
O=C(CC1CC1)N1CC(=O)N2[C@H](C1)[C@H](c1ccc(-c3ccccc3)cc1)[C@@H]2CO | -5.1*
O=C(C1CCC1)N1CC(=O)N2[C@@H](CO)[C@H](c3ccc(-c4cccnc4)cc3)[C@@H]2C1 | 1.1
